Measurements published in PubChem BioAssay (NCATS).
A number with no mark means an inactive call. Records with an inconclusive call do not appear. Where a call stands in place of a potency, no number is given. The source made the active and inactive calls. The call rests on the fitted dose curve; in most records, active means well fitted curve in the direction sought with a large enough effect; inconclusive means small, poorly fitted or top-dose-only effect, or another doubt; inactive means no such curve, though single readings can be large; an effect the other way counts as inactive or inconclusive.

How the values were obtained:
[1] = HPAF-II 24hr Apoptosis Induction qHTS against the NCATS CANVASS Library (AID 1347356)
Procedure, shortened: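 Luminescent caspase-3/7 signal (DEVD substrate, Caspase-Glo) served as read-out, taken 15 min after reagent addition to HPAF-II cells exposed 24 h to compounds.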

[2] = HEK293 18hr Apoptosis Induction qHTS against the NCATS CANVASS Library (AID 1347357)
Procedure, shortened: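 Luminescent caspase-3/7 signal is measured in HEK293 cells exposed for 18 hours to an 11-point concentration series; doxorubicin serves as the plate control.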

[3] = HPAF-II 12hr Apoptosis Induction qHTS against the NCATS CANVASS Library (AID 1347358)
Procedure, shortened: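 500 HPAF-II cells/well; cmpds 11-pt; 12 hr, 37 degrees C/5% CO2; Caspase-Glo 3/7 added, 15 min RT dark; luminescence read. Doxorubicin titration as control.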

[4] = HEK293 24hr Apoptosis Induction qHTS against the NCATS CANVASS Library (AID 1347359)
Procedure, shortened: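 HEK293 cells (500/well, DMEM + 10% FBS) were exposed to compounds in an 11-point series for 24 hours at 37 degrees C, then caspase-3/7 activity was read by Caspase-Glo DEVD luciferase luminescence after 15 min.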

[5] = HPAF-II 18hr Apoptosis Induction qHTS against the NCATS CANVASS Library (AID 1347360)
Procedure, shortened: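 Apoptosis was scored as caspase-3/7 activity in HPAF-II pancreatic cancer cells treated 18 hours with an 11-point concentration series.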

[6] = SDT Cancer Cell Toxicity qHTS against the NCATS CANVASS Library (AID 1347365); further: nearly all actives have a fitted effect of over 60% in size; further: potency means the concentration at half of the fitted maximal effect
Procedure, shortened: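 qHTS, SDT dog glioma line, 500 cells/well; cpds 11 pts; 72 hr, 37C, 5% CO2; CellTiterGlo ATP luminescence.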

[7] = qHTS for ATAD5 Agonist screened against the NCATS CANVASS Library (AID 1347367);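 further: luciferase reporter driven by ATAD5 which rises upon DNA damage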
Procedure, shortened: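 Step one plated reporter cells and let them acclimate 5hr. Step two pinned compounds with MMS as positive and 0.46% DMSO as negative control. After 16hr incubation, fluorescence viability then luminescence were read.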

[8] = MCF7 Cancer Cell Toxicity qHTS against the NCATS CANVASS Library (AID 1347369); further: series mostly up to about 46 µM
Procedure, shortened: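 Cytotoxicity is measured by ATP content: MCF7 cells at 500 per well receive an 11-point compound series and, after 72 hr at 37C, are lysed with CellTiterGlo for luminescence.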

[9] = qHTS for ATAD5 Antagonist screened against the NCATS CANVASS Library (AID 1347370);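 further: HEK293T cells carrying an ATAD5 luciferase reporter co-treated with 10 µM 5-fluorouridine; series mostly up to about 46 µM; nearly all actives have a fitted effect of over 65% in size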
Procedure, shortened: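 HEK293T cells with stably integrated ATAD5-luciferase reporter, 2000/well, 5 h attachment; compounds plus 10 µM 5-fluorouridine, 16 h at 37 °C. Luciferase luminescence read, with CellTiter-Fluor viability read first.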

[10] = J3T Cancer Cell Toxicity qHTS against the NCATS CANVASS Library (AID 1347371); further: potency means the concentration at half of the fitted maximal effect
Procedure, shortened: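 Cells plated at 500 per well, compounds pin-transferred, plates incubated 72 hr at 37C, then CellTiterGlo added and luminescence read to measure ATP content.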

[11] = target: Nuclear receptor subfamily 1 group I member 3 (Homo sapiens) (UniProt Q14994); test: qHTS for Constitutive Androstane Receptor (CAR) Agonist screened against the NCATS CANVASS Library (AID 1347373);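 further: every well also contained 1.5 µM PK11195 alongside the test compound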
Procedure, shortened: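 HepG2-hCAR-CYP2B6 cells, 2500/well, attached 4hr; cpd + PK11195 1.5uM final; 24hr 37C 5% CO2. CellTiter-Fluor viability read, then ONE-Glo luminescence for CAR activation.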

[12] = qHTS for Hypoxia signaling pathway (HIF-1) agonists against the NCATS CANVASS Library (AID 1347375)
Procedure, shortened: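 ME-180 HRE-bla reporter cells; 2,000/well, 0.5% dialyzed FBS; cpd added after 5 h, 17 h 37C/5% CO2; CCF4-AM 2 h RT; FRET 460/530 nm; CellTiter-Glo viability same wells, 30 min.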

[13] = qHTS for activators of dead-cell proteases activity screened against the NCATS CANVASS Library (AID 1347392);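 further: luminescence from protease leaking out of membrane-damaged cells cleaving impermeant substrate; rising signal means more cytotoxicity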
Procedure, shortened: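 HepG2 cells (2000/well) attached 18 h at 37C, then exposed 5 h to compounds (11-point qHTS). Dead-cell protease activity read as luminescence from cell-impermeant AAF-aminoluciferin substrate after 15 min at room temperature.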

[14] = qHTS for H2AX Agonists against the NCATS CANVASS Library (AID 1347378);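 further: phospho-H2AX S139 level in CHO-K1 lysates by TR-FRET emission ratio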
Procedure, shortened: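 Following overnight seeding, CHO-K1 cells are incubated with a concentration series of compound for 3 hr at 37C (final DMSO 0.76%). Cells are then lysed, detection antibodies added, and emission ratio 665/620 nm recorded after 24 hr at room temperature.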

[15] = qHTS for Inflammasome Signaling Inhibitors: IL-1-beta AlphaLISA screen against the NCATS CANVASS Library (AID 1347379);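 further: human THP-1 cells primed with LPS then triggered with ATP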
Procedure, shortened: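 THP-1 cells pretreated 1 hr with compound (up to 57.5 uM final), then stimulated with LPS (250 ng/mL final) and ATP (1.25 mM final). Secreted IL-1B measured by AlphaLISA after 16 hr; glyburide as positive control.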

[16] = qHTS for Activators of p53 Stress Response Pathway screened against the NCATS CANVASS Library (AID 1347388)
Procedure, shortened: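 p53RE-bla HCT-116 cells (4000/well) were plated 5 h at 37C, exposed to compounds for 16 h at 37C over an 11-point concentration series, then loaded with CCF4 for 2 h at room temperature; 460/530 nm emission ratio read.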

[17] = qHTS assay for small molecule disruptors of mitochondrial membrane potential screened against the NCATS CANVASS Library (AID 1347389); further: nearly all actives have a fitted effect of over 60% in size; further: potency means the concentration at half of the fitted maximal effect
Procedure, shortened: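 HepG2, 2,000 cells/well, attached overnight; compound 1 hr, 37C, 5% CO2; Mito-MPS dye 30 min, 37C; fluorescence 535 nm (monomer) and 590 nm (aggregate); decreased 590/535 ratio = depolarization.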

[18] = qHTS for inhibitors of Wild type Zika virus screened against the NCATS CANVASS Library (AID 1347396);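 further: ATP luminescence of surviving cells so rescue from viral cell killing; series mostly up to about 46 µM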
Procedure, shortened: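 Vero 766 (African green monkey) cells, 1000 per well, attached overnight, then compounds were added in an 11-point series before wild-type Zika virus infection. After 72 h at 37C, cell viability was read as CellTiter Glo luminescence.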

[19] = test system: NAD(P)H diaphorase (Clostridium kluyveri); test: Diaphorse counterscreen qHTS: Assay Interference Panel against the NCATS CANVASS Library (AID 1347362)
Procedure, shortened: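 Clostridium kluyveri diaphorase in PBS with 0.01% Tween-20 was preincubated 15 min at room temperature in the dark with compounds (11-point series). Resorufin fluorescence (ex 525/20, em 598/25) was read 5 min after adding resazurin/NADH.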

[20] = HEK-293 Cancer Cell Toxicity qHTS against the NCATS CANVASS Library (AID 1347355); further: nearly all actives have a fitted effect of over 65% in size; further: potency means the concentration at half of the fitted maximal effect
Procedure, shortened: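 Luminescent ATP read-out (CellTiter-Glo, 15min at room temperature) measures survival after cells face an 11-point compound series for 72 hours at 37 degrees C/5% CO2.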

Chain of Nuclear receptor subfamily 1 group I member 3 (Homo sapiens) (Q14994 whole entry, looked up): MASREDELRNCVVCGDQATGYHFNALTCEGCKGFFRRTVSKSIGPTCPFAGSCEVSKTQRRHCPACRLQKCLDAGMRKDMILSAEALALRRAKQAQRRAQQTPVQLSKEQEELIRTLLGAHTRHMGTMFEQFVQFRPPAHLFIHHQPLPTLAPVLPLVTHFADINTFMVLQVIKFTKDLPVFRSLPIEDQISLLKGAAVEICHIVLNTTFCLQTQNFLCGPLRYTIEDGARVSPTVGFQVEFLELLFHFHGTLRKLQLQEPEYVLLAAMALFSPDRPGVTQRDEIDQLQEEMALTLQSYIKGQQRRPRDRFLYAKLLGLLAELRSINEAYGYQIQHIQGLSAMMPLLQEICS

SMILES | outcome [1] | Potency [2] | Potency [3] | Potency [4] | Potency [5] | Potency [6] | Potency [7] | Potency [8] | Potency [9] | Potency [10] | Potency [11] | outcome [12] | Potency [13] | Potency [14] | Potency [15] | Potency [16] | Potency [17] | outcome [18] | Potency [19] | Potency [20]
C=CC(CCCCC)C1C(=O)NC(=O)C1C(=O)C1C(/C=C/C)C=CC2CC(C(=O)O)CC(C)C21 (centres undefined) | inactive | inactive | inactive | inactive | inactive | inactive | inactive | inactive | inactive | inactive | inactive | inactive | inactive | – | – | – | – | – | – | –
O=c1cc(-c2ccc(O)c(O)c2)oc2cc(O[C@@H]3O[C@H](CO)[C@@H](O)[C@H](O)[C@H]3O)cc(O)c12 | inactive | inactive | inactive | inactive | inactive | – | inactive | inactive | inactive | inactive | inactive | inactive | inactive | inactive | inactive | inactive | 8.31 µM (active) | inactive | – | –
CC(=O)O[C@H]1c2ccccc2-c2c3c(cc4c2[C@@H]1N(C(C)=O)CC4)OCO3 | inactive | inactive | inactive | inactive | inactive | inactive | inactive | inactive | inactive | inactive | inactive | inactive | inactive | inactive | inactive | inactive | inactive | inactive | inactive | –
CC(=O)Oc1cc2c(c(OC(C)=O)c1C1CCc3cc(Cl)c(Cl)n31)C(=O)n1c-2cc(Cl)c1Cl (centres undefined) | inactive | inactive | inactive | inactive | inactive | 10.5 µM (active) | inactive | – | – | 13.2 µM (active) | – | inactive | inactive | inactive | – | – | 2.09 µM (active) | – | inactive | 16.6 µM (active)
C/C(=C\CC[C@@H](C)[C@H]1CC[C@]2(C)C3=CCC4C(C)(C)[C@@H](O)C[C@@H](O)[C@]4(C)C3[C@H](O)C[C@@]12C)CO (some centres undefined) | inactive | inactive | inactive | inactive | inactive | inactive | inactive | inactive | inactive | inactive | inactive | inactive | inactive | inactive | inactive | inactive | inactive | – | – | –
C[C@]12CCC[C@](C)(C(=O)O)[C@@H]1CC[C@@]1(C)c3cocc3CC[C@H]21 | inactive | inactive | inactive | inactive | inactive | inactive | inactive | – | inactive | inactive | inactive | inactive | inactive | inactive | inactive | inactive | inactive | inactive | inactive | inactive
